# According to PubChem BioAssay (NCATS):
# Where “and” joins values, the source holds several entries; their conditions need not be identical. Equal values may be shown once. Inconclusive results are not listed. Entries that show only a call come without a potency. Calls of active or inactive are those of the source. Unless noted, calls follow the shape of the dose curve; as a rule, active = well fitted curve in the direction sought with a large enough effect; inconclusive = small, poorly fitted or top-dose-only effect, or another doubt; inactive = no such curve, though single readings can be large; an effect the other way counts as inactive or inconclusive.
# Columns and labels:
# [1] = biological target: N-terminal Xaa-Pro-Lys N-methyltransferase 1 (Homo sapiens) (UniProt Q9BV86); test: Confirmatory qHTS for Inhibitors of N-terminal methyltransferase 1 (NTMT1): MTaseGlo Assay (AID 1645874);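 also: luminescence from SAH made as NTMT1 methylates SPKRIA peptide using SAM; series mostly up to about 100 µM; nearly all actives have a fitted effect of over 65% in size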
# Procedure, shortened: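 Compounds are incubated with 125 nM NTMT1 and 100 uM SAM for 15 min before the SPKRIA peptide (1 uM) starts a 30 min room-temperature methylation. SAH is measured by coupled luciferase luminescence and curves fitted to a Hill equation.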
# [2] = biological target: Cytochrome P450 2C9 (Homo sapiens) (UniProt P11712); test: Cytochrome P450 family 2 subfamily C member 9 (CYP2C9) small molecule antagonists: luciferase biochemical (cell-free) qHTS assay (AID 1645842; active = well fitted curve in the direction sought with a large enough effect in the repeat runs; an effect the other way counts as inactive or inconclusive; also: nearly all actives have a fitted effect of over 55% in size; also: potency is read from the fitted curve at half-maximal effect)
# Procedure, shortened: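 Luminescence, after 20 min with luciferin detection reagent, reflected CYP2C9 turnover during a 1 h NADPH-driven reaction at 37C. Enzyme-substrate mix contained 0.4% bovine serum albumin and was preincubated with compound 10 min at room temperature.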
# [3] = Primary qHTS for inhibitors of nuclear receptor binding SET domain protein 2 (NSD2) in an isogenic RCH-ACV NSD2 p.E1099K mutant (9B) (AID 1645876); also: nearly all actives have a fitted effect of over 70% in size; also: potency is read from the fitted curve at half-maximal effect
# [4] = Primary qHTS for inhibitors of nuclear receptor binding SET domain protein 2 (NSD2) in an RCH-ACV wild type WT cells (2C) (AID 1645877); also: nearly all actives have a fitted effect of over 70% in size; also: potency is read from the fitted curve at half-maximal effect
# Chain of N-terminal Xaa-Pro-Lys N-methyltransferase 1 (Homo sapiens) (Q9BV86 whole entry, looked up): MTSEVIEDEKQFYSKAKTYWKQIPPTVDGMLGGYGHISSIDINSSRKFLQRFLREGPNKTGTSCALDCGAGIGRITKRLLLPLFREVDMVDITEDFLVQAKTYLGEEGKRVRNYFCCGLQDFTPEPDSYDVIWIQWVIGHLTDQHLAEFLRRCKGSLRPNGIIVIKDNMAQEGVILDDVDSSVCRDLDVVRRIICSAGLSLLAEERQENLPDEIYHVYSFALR
# Chain of Cytochrome P450 2C9 (Homo sapiens) (P11712 whole entry, looked up): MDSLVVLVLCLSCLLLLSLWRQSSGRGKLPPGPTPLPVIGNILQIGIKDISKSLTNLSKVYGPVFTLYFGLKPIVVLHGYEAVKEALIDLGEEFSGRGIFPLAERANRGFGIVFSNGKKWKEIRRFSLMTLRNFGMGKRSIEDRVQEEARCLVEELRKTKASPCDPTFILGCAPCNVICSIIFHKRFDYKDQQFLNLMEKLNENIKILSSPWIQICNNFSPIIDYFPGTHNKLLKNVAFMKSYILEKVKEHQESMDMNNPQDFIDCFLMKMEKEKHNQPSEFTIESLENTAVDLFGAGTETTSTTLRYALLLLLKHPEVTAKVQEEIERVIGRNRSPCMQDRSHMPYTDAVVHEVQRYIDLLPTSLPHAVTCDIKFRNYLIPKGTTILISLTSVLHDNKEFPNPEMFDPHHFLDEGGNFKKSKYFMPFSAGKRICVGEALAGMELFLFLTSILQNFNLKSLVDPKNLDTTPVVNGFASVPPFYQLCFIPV
Structure (SMILES),Potency [1],Potency [2],Potency [3],Potency [4]
COc1c(C)c(C(=O)c2ccc(N)c(C(=O)O)c2)n2ccccc12,inactive,–,–,–
CC[C@@H](c1ccc(F)c(F)c1)n1c(C(=O)OC)c(-c2ccno2)[nH]c1=S,inactive,–,–,–
CCOC(=O)c1ccc(N(C)c2csc(-c3ccccc3)n2)cc1,–,0.674 µM (active),inactive,inactive
FC(F)(F)c1cc(C(F)(F)F)c2ccc3nc(-c4nnco4)cn3c2n1,–,inactive,inactive,inactive
CC(C)Nc1cc(-c2c[nH]c(C(=O)N[C@H](CO)c3cccc(Cl)c3)c2)c(Cl)cn1,–,4.77 µM (active),20.5 µM (active) and 2.95 µM (active),8.17 µM (active) and 2.95 µM (active)
CC1(C)OC(=O)C(OCC2CC2)=C1c1ccc(S(C)(=O)=O)cc1,–,13.5 µM (active),inactive,inactive
Nc1ncnc2c1ncn2[C@H]1CCCO1,–,inactive,inactive,inactive
CCOC(=O)N1CCC(NCCNC(=O)c2ccccc2C)CC1,–,inactive,inactive,inactive
Cc1nn(C)c2c1C(c1ccc(C(F)(F)F)cc1)C(C#N)=C(N)O2 (configuration not stated),–,21.3 µM (active),inactive,inactive
Cc1nn(C)c(COc2ccc(N3CCN(S(=O)(=O)N(C)C)CC3)cc2)c1-c1cccc2c(CCCOc3cccc4ccccc34)c(C(=O)O)n(CCN3CCOCC3)c12,–,13.5 µM (active),inactive,inactive
O=C(CCCCc1ccc2ccccc2c1)C(F)(F)F,–,9.52 µM (active),inactive,inactive
N[C@@H](CC(=O)N1CCn2c(nnc2C(F)(F)F)C1)Cc1[nH]nc2c(F)c(F)ccc12,–,inactive,inactive,inactive
